# Laboratory results taken from PubChem BioAssay (NCI).
# Where “and” joins values, the source holds several entries; their conditions need not be identical. Equal values may be shown once. This is part of a sample that, as a whole, favours compounds with a hit. Of some 83,000 tested, about 20% had one in any assay.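 Results are percent growth after 48 hours of single-concentration exposure. 100 means growth as in untreated cells, lower positive values show inhibition; negative values down to -100 show cell death.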 Calls of active or inactive are those of the source. The calls were made as follows: active = growth percent below 10; inactive = the rest.
# Legend:
# Test in all cases: NCI-60 one-dose screen, 48 h (100 = growth as untreated, 0 = no growth, -100 = all killed)
# Details in all cases: 10 µM unless noted
# T-47D breast = system: T-47D breast
# BT-549 breast = system: BT-549 breast
# MDA-MB-435 melanoma = system: MDA-MB-435 melanoma
# SW-620 colon = system: SW-620 colon
# MCF7 breast = system: MCF7 breast
# HCT-116 colon = system: HCT-116 colon
# HCC-2998 colon = system: HCC-2998 colon
# KM12 colon = system: KM12 colon
Compound,growth (T-47D breast),growth (BT-549 breast),growth (MDA-MB-435 melanoma),growth (SW-620 colon),growth (MCF7 breast),growth (HCT-116 colon),growth (HCC-2998 colon),growth (KM12 colon)
COc1ccc(/C=N\Nc2nc(SCC(C)C)nc(-c3ccc(OC)cc3)c2C#N)cc1,16.2% (inactive),110% (inactive),68.5% (inactive),51% (inactive),59.3% (inactive),2.29% (active),64.2% (inactive),62.6% (inactive)
N=C(N)c1ccc(-c2ccc(-c3ccc(Cl)c(Cl)c3)s2)cc1,62.1% (inactive),109% (inactive),14.4% (inactive),-65.1% (active),-62.4% (active),-46.6% (active),-53.7% (active),-91.4% (active)
Cc1nc2cccc(NCCCCC(=O)NO)c2c(=O)n1-c1ccccc1,54.5% (inactive),86.8% (inactive),53.8% (inactive),47.5% (inactive),57.9% (inactive),27.3% (inactive),82% (inactive),73.8% (inactive)
NC1=CC(=O)c2cccnc2C1=O,-34.4% (active),9.57% (active),-95.5% (active),-80% (active),-55.5% (active),-56.4% (active),59.9% (inactive),58.9% (inactive)
COc1ccc(-c2ccccc2)cc1-c1c(Nc2cc(Cl)cc(Cl)c2O)c(=O)c1=O,-8.93% (active),19.7% (inactive),-4.35% (active),17.5% (inactive),5.24% (active),11.2% (inactive),13.8% (inactive),7.85% (active)
COc1cc2nc3cc([N+](=O)[O-])ccc3c(NCCNCC(C)(C)O)c2cc1OC,-3.16% (active),-75.6% (active),-86.8% (active),-15.2% (active),-14.1% (active),-20.9% (active),-53.3% (active),-7.24% (active)
COc1ccc(-c2nc(Cl)c3c(C)nn(-c4ccc(F)cc4)c3n2)cc1,102% (inactive),123% (inactive),112% (inactive),103% (inactive),105% (inactive),96.5% (inactive),103% (inactive),104% (inactive)
O=C(CCCCCCCCC(=O)N/N=C\c1ccccc1O)N/N=C\c1ccccc1O,18.1% (inactive),26.9% (inactive),33.8% (inactive),30.2% (inactive),16.9% (inactive),13% (inactive),44.8% (inactive),26.5% (inactive)
O=C(Cn1cc(CN2CCN(c3ccnc4cc(Cl)ccc34)CC2)nn1)Nc1cccc([N+](=O)[O-])c1,75% (inactive),85.6% (inactive),98.7% (inactive),95% (inactive),89.1% (inactive),101% (inactive),106% (inactive),85.4% (inactive)
COc1ccc(/C=C/C(=O)c2cc3c(N)c(C(=O)Nc4ccccc4)sc3nc2C)cc1,46.7% (inactive),2.86% (active),-23.9% (active),18% (inactive),7.19% (active),8.12% (active),11.7% (inactive),6.61% (active)
CC(C)=CCc1cc(O)c(O)c2oc3cc(O)cc(O)c3c(=O)c12,69.5% (inactive),75.1% (inactive),61.1% (inactive),61.9% (inactive),91.6% (inactive),43.1% (inactive),104% (inactive),59.8% (inactive)
COc1ccc2c(c1)CC[C@@H]1[C@@H]2CC[C@]2(C)C3C(=CCC4C(=O)N(c5ccccc5)C(=O)C43)C[C@@H]12 (some centres not stated),99.6% (inactive),110% (inactive),86.4% (inactive),90.6% (inactive),111% (inactive),66.9% (inactive),93.6% (inactive),93.6% (inactive)
COc1c(O)c(O)cc2c3c(oc12)CC(c1ccc2c(c1)OCO2)CC3=O (configuration not stated),43.8% (inactive),56.2% (inactive),39.8% (inactive),38.7% (inactive),35.5% (inactive),32.1% (inactive),92.9% (inactive),66% (inactive)
C=C(C)[C@@H]1CC[C@]2(C(=O)O)CC[C@]3(C)[C@H](CC[C@@H]4[C@@]5(C)CCC(N)C(C)(C)[C@@H]5CC[C@]43C)[C@@H]12 (some centres not stated),-4.16% (active),101% (inactive),-51% (active),16.3% (inactive),2.48% (active),2.64% (active),23.8% (inactive),24.2% (inactive)
CC(=O)c1c(C)nc2ccccc2c1/C=C/c1cccc(C)c1,38.6% (inactive),64.2% (inactive),5.84% (active),29.4% (inactive),24.2% (inactive),32.9% (inactive),79.4% (inactive),52.1% (inactive)
Cc1ccc(/C=C/c2c(C(=O)/C=C/c3ccccc3)c(C)nc3ccccc23)cc1,16.1% (inactive),41.5% (inactive),-45.4% (active),3.35% (active),12.6% (inactive),-54.7% (active),20.6% (inactive),13.1% (inactive)
N#C/C(=C\c1ccc(Br)cc1)n1nnc2c(F)cccc21,14.2% (inactive),12% (inactive),-26.8% (active),-22.1% (active),12.7% (inactive),-27.5% (active),-38.4% (active),4.37% (active)
COCCn1cc(-c2nc(-c3cn(CCOC)c4ncccc34)cs2)c2ccccc21,-3.64% (active),77.7% (inactive),108% (inactive),115% (inactive),10.5% (inactive),79.9% (inactive),42.2% (inactive),21.1% (inactive)
Nc1ccc(S(=O)(=O)c2ccc(N)cc2)cc1,104% (inactive) and 100% (inactive),104% (inactive) and 110% (inactive),94.6% (inactive),108% (inactive) and 92.5% (inactive),99.5% (inactive) and 104% (inactive),107% (inactive) and 94.9% (inactive),98% (inactive) and 108% (inactive),106% (inactive) and 109% (inactive)
COc1cc(Nc2nc3ccccc3cc2C(=O)Nc2ccc(F)c(F)c2)cc(OC)c1OC,9.25% (active),55.5% (inactive),19.7% (inactive),23% (inactive),12.8% (inactive),6.91% (active),45.3% (inactive),20% (inactive)
Cc1ccc(NC(=O)c2ccc(CN3CCN(C)CC3)cc2)cc1Nc1nccc(-c2cccnc2)n1,81.4% (inactive) and 57.8% (inactive),105% (inactive) and 61.1% (inactive),92.6% (inactive) and 77.7% (inactive),110% (inactive) and 88.6% (inactive),91.9% (inactive) and 55.7% (inactive),81.4% (inactive) and 55.1% (inactive),122% (inactive) and 96.8% (inactive),107% (inactive) and 69% (inactive)
CC(=O)N1N=C(c2ccc(F)cc2)CC1c1sc(N(C)Cc2ccccc2)nc1Cl (configuration not stated),74.1% (inactive),95.2% (inactive),96.5% (inactive),99.4% (inactive),76% (inactive),84.5% (inactive),91.2% (inactive),92.4% (inactive)
CCN1CCN(C(=O)[C@]23CC[C@@H](C)[C@H](C)[C@@H]2C2=CC[C@@H]4[C@@]5(C)CCC(=O)C(C)(C)[C@@H]5CC[C@@]4(C)[C@]2(C)CC3)CC1,8.54% (active),-26% (active),11% (inactive),-50.4% (active),4.77% (active),-48.3% (active),0.569% (active),6.9% (active)
O=C(CN1C(=O)S/C(=C\C(Cl)=C\c2ccccc2)C1=O)NCCCn1ccnc1,21.3% (inactive),43.8% (inactive),20.2% (inactive),3.27% (active),15% (inactive),-57.2% (active),73.5% (inactive),33.9% (inactive)
CN(C)CCCn1c2c(c3ccc(N4CCNCC4)cc3c1=O)C(=O)c1ccccc1-2,44% (inactive),54.2% (inactive),20% (inactive),-21.6% (active),-28.2% (active),-89.1% (active),-68.9% (active),-32.1% (active)
Cc1ccc(/C=C(\C#N)c2cc3ccccc3[nH]2)cc1,36.1% (inactive),56.9% (inactive),-5.1% (active),16.4% (inactive),22.4% (inactive),32.5% (inactive),65.9% (inactive),31.7% (inactive)
Cc1ccc(S(=O)(=O)OC[C@@]2(C)CC[C@]3(C)CC[C@]4(C)C(=CC[C@@H]5[C@@]6(C)CCCNC(C)(C)[C@@H]6CC[C@]54C)[C@@H]3C2)cc1,-82.8% (active),76.5% (inactive),-89.9% (active),-81.9% (active),-61.6% (active),-80.6% (active),-92.3% (active),-91.7% (active)
CCN(CC)CC(=O)Nc1ccc2ncnc(Nc3ccc(Oc4cccc(F)c4)c(Cl)c3)c2c1,54.5% (inactive),78.5% (inactive),75% (inactive),67.6% (inactive),52.9% (inactive),64.7% (inactive),53.1% (inactive),51.5% (inactive)
O=C(Cc1ccc(F)cc1)c1ccccc1,112% (inactive),97.2% (inactive),106% (inactive),110% (inactive),103% (inactive),103% (inactive),106% (inactive),111% (inactive)
